# According to PubChem BioAssay AID1626 (SRMLSC, 2009):
# Out of some 220,000 compounds screened, about 2,000 (0.91%) were called active. Another 2% or so got no clear call; they are omitted. The list is a sample of the results. Potency and affinity values are given separately. Values without a mark were called inactive. Rule as the data show it: inconclusive = inhibition above about 80% without an active follow-up result; inactive = below that; test concentration not stated here.
# Assay: M. tuberculosis H37Rv growth inhibitors, H37Rv strain (AID 1626);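 also: bacteria incubated seven days before Alamar blue readout; 0% = bacteria only wells and 100% = bacteria with antibiotic wells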
# Conditions: hits give high values, concentration not given here
row,SMILES,inhibition [%]
1,COc1ccc(C(=O)N[C@H](C(=O)OCc2cc(=O)oc3cc(C)ccc23)C(C)C)cc1,9.93
2,Cc1cccc(C)c1OCCCCn1cnc2ccccc2c1=O,-6.94
3,CCOC(=O)N1CCN(C(=O)CCCn2c(=O)[nH]c3ccccc3c2=O)CC1,1.26
4,COC(=O)C1=C(C)NC(C)=C(C(=O)OC)C1C1CC=CCC1 (stereo not given),5.42
5,Cc1cccn2cc(-c3cccc(NC(=O)c4cccs4)c3)nc12,2.98
6,COc1ccc(-c2cc(C(=O)OC3CCOC3=O)c3ccccc3n2)cc1OC (stereo not given),-3.98
7,CCOC(=O)N1CCN(C(=O)CSc2ccc(-c3ccccc3OC)nn2)CC1,3.28
8,COC(=O)c1ccc(Cl)c(S(=O)(=O)N2CCCC2)c1,4.58
9,C=C(C)C1Cc2c(C)nn(-c3ccccc3)c2C1 (stereo not given),3.68
10,C=C(C)C1Cc2c(C)nn(-c3cccc4ccccc34)c2C1 (stereo not given),13.7
11,COc1ccccc1CCc1nnc(CCC(=O)NC(C)Cc2cccnc2)o1 (stereo not given),4.51
12,COc1ccccc1Nc1nnc(SCC(=O)N2CCCC2)s1,-3.72
13,O=C(CCC1CCCCC1)NNC(=O)NC12CC3CC(CC(C3)C1)C2,-2.75
14,OC(CNCc1ccco1)Cn1c2ccccc2c2ccccc21 (stereo not given),0.42
15,OC(CNCC1CCCO1)Cn1c2ccc(Br)cc2c2cc(Br)ccc21 (stereo not given),43.1
16,O=C(CCc1nnc(Cc2c[nH]c3ccccc23)o1)NC1CCCC1,-6.46
17,CN(C)S(=O)(=O)c1ccc(NC(=O)CSc2nnnn2C)cc1,2.23
18,Cc1ccc(S(=O)(=O)NC(=O)Nc2cc(C(C)(C)C)on2)cc1,-7.06
19,Cc1ccc2cc(CCNC(=O)c3cccc([N+](=O)[O-])c3)c(=O)[nH]c2c1,2
20,O=C(COc1ccc(Cl)cc1Cl)Nc1nnc(C2=COCCO2)o1,1.29
21,COc1ccc2nc(NC(=O)c3ccc4ncsc4c3)sc2c1,8.2
22,COc1ccc(C)c2sc(NC(=O)C3=COCCO3)nc12,5.95
23,Cc1ccnc2nc(C(=O)Nc3nnc(-c4ccc(Cl)cc4)o3)nn12,-1.12
24,CCc1nnc(NC(=O)c2ccc3ncsc3c2)s1,-18.6

row,SMILES,inhibition [%]
1,COc1ccc(-c2csc(NC(=O)COC(=O)C3=COCCO3)n2)cc1,4.53
2,COc1ccc(OC)c2sc(NC(=O)C3=COCCO3)nc12,6.97
3,COc1ccc(CCNC(=O)C2=COCCO2)cc1,0.72
4,COc1ccc(CC2(CO)CCN(Cc3cnn(-c4ccc(F)cc4)c3)CC2)cc1,-9.12
5,NC(=O)c1ccccc1NS(=O)(=O)c1ccc2c(c1)OCCO2,-3.34
6,CN1CCN(c2ccc(Cl)cc2NC(=O)c2ccc(S(=O)(=O)N(C)C)cc2)CC1,-2.17
7,COc1ccc(C(=O)NC(=S)Nc2cccc(NC(=O)c3ccco3)c2)cc1[N+](=O)[O-],6.53
8,CCCN1C(=O)c2ccccc2NC1c1ccc(OC)c(CSc2ccccn2)c1 (stereo not given),-2.45
9,CCN(CC)S(=O)(=O)c1ccc(/C=C/C(=O)Nc2c(C)n(C)n(-c3ccccc3)c2=O)cc1,-0.04
10,Cn1c(=O)c([N+](=O)[O-])c(NCCCn2ccnc2)c2ccccc21,-3.33
11,Cc1ccccc1-n1nnnc1SC(C)C(=O)NC1CCCc2ccccc21 (stereo not given),10.2
12,Cn1c(CNc2cccc(Cl)c2)nnc1SCC(=O)OC1CCCCC1,62.1
13,Cc1ccc(NCc2nnc(SCC(N)=O)o2)c(C)c1,-3.32
14,Cc1ccc(C(=O)CSc2nnc(CNc3ccc(C)cc3C)o2)cc1,-7.6
15,O=C(CSc1nnc(CNc2ccc(F)cc2)o1)OC1CCCCC1,25.5
16,COC(=O)Nc1ccc(S(=O)(=O)N2CCCCC2C(=O)NCc2ccco2)cc1 (stereo not given),-7.03
17,O=C(COC(=O)CNS(=O)(=O)/C=C/c1ccccc1)NC1CCS(=O)(=O)C1 (stereo not given),-7.59
18,O=C(COc1ccc(Br)cc1Br)NC(=O)NC1CCCC1,3.86
19,Cc1ccc(CNc2ccc(N3CCOCC3)c(C(=O)O)c2)s1,-3.09
20,COc1cccc(OCC(O)CN2CCC(CN3C(=O)c4cccc5cccc(c45)C3=O)CC2)c1 (stereo not given),-4.13
21,O=C1c2cccc3cccc(c23)C(=O)N1CC1CCN(CC(O)COCc2ccc3c(c2)OCO3)CC1 (stereo not given),76.5
22,CCCCN(CCCC)C(=O)c1cc(Cl)ccc1[N+](=O)[O-],11
23,CCN(CC)C(=O)c1cc([N+](=O)[O-])cc2c1-c1ccc([N+](=O)[O-])cc1C2=C(C#N)C#N,23
24,C=CCNC(=O)C1CC(=O)N(c2ccc(OCC(=O)Nc3ccc(Cl)c(C(F)(F)F)c3)cc2)C1 (stereo not given),-8.95

row,SMILES,inhibition [%]
1,Cc1cc(C)c(-c2cc(NC(=O)COC(=O)c3ccc(CO)cc3)n(-c3ccccc3)n2)cc1C,4.29
2,COC(=O)C1CCN(C(=O)COC(=O)Cc2c[nH]c3ccccc23)CC1,2.16
3,COc1ccc(N2CCN(C(=O)CCc3c[nH]c4ccccc34)CC2)cc1,-4.15
4,COc1ccc(CNC(=O)COC(=O)CCc2c[nH]c3ccccc23)cc1,4.73
5,CC(=O)N1CCN(C(=O)CCc2c[nH]c3ccccc23)CC1,3.68
6,COc1ccc(C)cc1NC(=O)CSc1nnc(-c2ccco2)n1Cc1ccco1,-0.88
7,CC(=O)Nc1sc(N/N=C\c2cccc(Cl)c2)nc1-c1cccs1,54.5
8,CCS(=O)(=O)N1CCCC(C(=O)NCCN(C)Cc2ccccc2)C1 (stereo not given),-6.72
9,Cc1ccc(C(=O)CSc2ncnc3ccccc23)o1,10.6
10,COc1ccc(CCN(Cc2cccs2)S(=O)(=O)c2ccc(C(=O)O)cc2)cc1OC,-3.72
11,CSc1nnc(-c2cnccn2)n1Cc1ccccc1,-1.1
12,CCOc1ccc(OCCCC(=O)NC2=NCCS2)cc1,-1.83
13,CC(C)(C)c1ccc(OCCC(=O)NC2=NCCS2)cc1,-11.7
14,COc1cccc(CNC23CC4CC(CC(C4)C2)C3)c1OCc1ccccc1,13.5
15,c1ccc(COc2ccccc2CNC23CC4CC(CC(C4)C2)C3)cc1,17
16,CS(=O)(=O)N1CCN(C2Cc3ccccc3C2)CC1,-13.7
17,O=[N+]([O-])c1ccc(O)c(C=Nc2ccc3c(c2)OCCO3)c1,77.5
18,O=[N+]([O-])c1ccc(O)c(C=Nc2ccc3c(c2)OCO3)c1,8.62
19,CCN1CCN(c2nc(N)c([N+](=O)[O-])c(Nc3ccc(C)c(C)c3)n2)CC1,51.5
20,Cc1cccc(Nc2nc(N3CCN(C)CC3)nc(N)c2[N+](=O)[O-])c1,16.3
21,N#Cc1ccccc1Cn1c(=O)n(Cc2ccc(C(=O)NCc3ccco3)cc2)c(=O)c2sccc21,-3.31
22,CN1C(=O)C(O)(CC(=O)c2ccncc2)c2ccccc21 (stereo not given),3.47
23,C/C(CC1(O)C(=O)N(C)c2ccccc21)=N\O (stereo not given),-3.6
24,COc1cc(OC)c(N(C)C(=O)CCNC(=O)Cn2cnc3ccccc3c2=O)cc1Cl,-0.76

row,SMILES,inhibition [%]
1,NC(=NC(=O)c1ccc(Cl)cc1)N1N=CCC1c1ccccc1 (stereo not given),11.8
2,COc1ccc(C2c3ccc(O)cc3Oc3ncn(CCN4CCOCC4)c(=N)c32)cc1 (stereo not given),-0.84
3,Cc1ccc(-c2nn(-c3ccccc3)cc2NC(=O)c2ccccc2)cc1,-0.55
4,CC(=O)Nc1cn(-c2ccccc2)nc1-c1ccccc1,-0.45
5,O=C(CCl)Nc1cn(-c2ccccc2)nc1-c1ccc(F)cc1,61.8
6,O=C(Nc1cn(-c2ccccc2)nc1-c1ccc(Cl)cc1)c1ccccc1,9.57
7,CNC(=S)N1CCc2ccccc2C1,3.08
8,COc1ccc(NC(=O)C(NC(=O)CNC(C)=O)c2ccc(C)cc2)cc1 (stereo not given),-6.91
9,O=C(CCN1C(=O)c2ccccc2C1=O)NC(=S)Nc1ccccc1Cl,9.27
10,Oc1[nH]c2ccccc2c1C=Nc1ccc2c(c1)OCCO2,6.37
11,O=C(NCCCn1ccnc1)c1cc2nc(-c3ccc(Br)cc3)cc(C(F)(F)F)n2n1,6.06
12,O=C(NCCCn1ccnc1)c1nn2c(C(F)(F)F)cc(-c3ccccc3)nc2c1Cl,-4.76
13,O=C(O)COCC(=O)Nc1ccccc1-c1ccccc1,-0.81
14,COc1ccc(CN(C)Cc2nc3scc(-c4ccccc4)c3c(=O)[nH]2)cc1OC,3.92
15,CCOC(=O)N1CCN(c2ccc(Cl)c(Cl)c2)CC1,6.01
16,COC(=O)N1CCN(c2ccc(Cl)c(Cl)c2)CC1,-4.81
17,O=S1(=O)CCN(CCc2c[nH]c3ccccc23)CC1,3.01
18,COC(=O)c1ccc(C(=O)Nc2nnc(-c3cccnc3)o2)cc1,-5.5
19,O=C(Nc1nnc(-c2ccncc2)o1)c1cccc(N2C(=O)CCC2=O)c1,-4.89
20,N#Cc1ccc(C(=O)Nc2nnc(-c3ccccn3)o2)cc1,1.74
21,CC(=O)Nc1nnc(-c2ccccn2)o1,-3.3
22,O=C(CCc1ccccc1)Nc1nnc(-c2ccccn2)o1,-4.88
23,CCC(=O)Nc1nnc(-c2ccccn2)o1,5.88
